Screening results as filed in PubChem BioAssay.
Hits are enriched below; roughly 21% of the tested compounds scored in any of these assays.
Sm TGR inh – qHTS Assay for the Inhibitors of Schistosoma Mansoni Peroxiredoxins; Schistosoma mansoni thioredoxin glutathione reductase (TGR), Q962Y6; purified TGR, DTNB reduction, TNB absorbance 405 nm; Potency, µM (titrated, usually from 114 µM), usual class: inhibitors; hit rate 3% among 360,000; AID 485364, 2010; also: nearly all actives have a fitted effect of over 60% in size
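First, TGR (20 nM dispensed) and NADPH were mixed with compound. Second, a 15 min room-temperature incubation followed. Third, further NADPH and then DTNB were added to start the reaction. Finally, TNB absorbance was monitored kinetically.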
Pf growth 48h – Primary qHTS for delayed death inhibitors of the malarial parasite plastid, 48 hour incubation; P. falciparum luciferase growth in erythrocytes, 48 h; Potency, µM (series often up to 28.7 µM), most hits filed as inhibitors; hit rate 5.9% among 310,000; AID 504832, 2011
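Parasite viability was followed by luminescence of a genomically integrated firefly luciferase. Cultures held 0.1% parasitemia at 2% hematocrit (final), incubated under 5% CO2 at 37 C.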
Shiga toxin inh – A qHTS for Small Molecule Inhibitors of Shiga Toxin; Vero cells, Shiga toxin protein synthesis inhibition reporter; hit rate 9.2% among 290,000; AID 2315, 2010; inhibition, % at 38.7 µM; in the data active = inhibition mostly above about 28%, no sharp cut-off; inactive = mostly below about 43%
NS1 function inh – qHTS Assay for Inhibitors of Influenza NS1 Protein Function; Potency, µM (top dose mostly 46.1 µM); hit rate 0.4% among 270,000; AID 2326, 2010; calls by dose curve; also: actives are rising curves; nearly all actives have a fitted effect of over 50% in size
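A cell-based growth assay was used: compounds that relieve NS1-induced slow growth of budding yeast raise OD600. Assay medium was yeast nitrogen base with ammonium sulphate and -URA supplement, pH 6.0, with 2% galactose.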
Cycloheximide cs – Cycloheximide Counterscreen for Small Molecule Inhibitors of Shiga Toxin; cell reporter, cycloheximide protein synthesis inhibition counterscreen; max response, %; hit rate 12% among 300,000; in the data active = max response mostly above about 13%, no sharp cut-off; inactive = mostly below about 14%; also: read at 38.3 µM for the half of the compounds with a filed dose
Pf growth 96h – Primary qHTS for delayed death inhibitors of the malarial parasite plastid, 96 hour incubation. Potency, µM (highest dose often 28.7 µM), most hits filed as inhibitors. hit rate 6.9% among 320,000. AID 504834, 2011. P. falciparum luciferase reporter growth, 96 h
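Compounds incubated with erythrocytes infected by luciferase-expressing P. falciparum (2% hematocrit, 0.05% parasitemia final) for 96 hours, 37 C in 5% CO2. Growth inhibition scored as decreased luciferase luminescence.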
Of the large screens only hits and unclear results are named; the others gave an inactive call. Unless noted, calls follow the shape of the dose curve; as a rule, active = well fitted curve in the direction sought with a large enough effect; inconclusive = small, poorly fitted or top-dose-only effect, or another doubt; inactive = no such curve, though single readings can be large; an effect the other way counts as inactive or inconclusive.

Cc1ccc(-c2nc(CS(=O)CC(=O)NC3CCCC(C)C3C)c(C)o2)cc1 (centres undefined)	Sm TGR inh 45µM
Cc1cc(COc2ccccc2OCc2cc(C)no2)on1	none (no result: Pf growth 96h)
COc1ccc(N2CCN(CCCNC(=O)c3ccc4nc(CCc5ccccc5)oc4c3)CC2)cc1	none (no result: Pf growth 48h, Shiga toxin inh, NS1 function inh, Cycloheximide cs, Pf growth 96h)
Cc1ccccc1OCCNC(=O)c1ccco1	Shiga toxin inh 96.8, Cycloheximide cs 35.9
CCOC(=O)c1cnc2ccc(OCC)cc2c1NCc1ccccc1	Pf growth 48h 12µM, Shiga toxin inh 42, Cycloheximide cs 19, Pf growth 96h inconclusive
CCOc1ccc(S(N)(=O)=O)cc1-c1nc2c(C(C)(C)C)nn(C)c2c(=O)[nH]1	Pf growth 48h inconclusive, Pf growth 96h inconclusive
Cc1ccc(-n2c(=O)c3c(c4cc(C)ccc4n3C)n(CC(=O)Nc3cc(C)cc(C)c3)c2=O)cc1	none (no result: Pf growth 48h, Shiga toxin inh, NS1 function inh, Cycloheximide cs, Pf growth 96h)
CC(CCCC(C)(C)O)NC(=O)c1ccc2oc(CCc3ccccc3)nc2c1 (centres undefined)	Cycloheximide cs 14
COc1ccc([N+](=O)[O-])cc1N(CC(=O)N(C)C)S(C)(=O)=O	none
COc1ccc(-c2cc(=O)c3c(O)c(OC)c(O)cc3o2)cc1	Shiga toxin inh 45, Cycloheximide cs 37
Cc1cccc(OCc2nc3ccccc3c(=O)n2N)c1	Cycloheximide cs 47 (no result: Pf growth 96h)
O=C(/C=C/c1ccc([N+](=O)[O-])cc1)NCc1cccs1	Shiga toxin inh 13, Cycloheximide cs 38
COc1ccc(-n2c(Cc3cccn3C)nnc2SCC(=O)NCc2ccc(F)cc2)cc1	Pf growth 48h 8.28µM
O=C(OCCN1CCOCC1)c1ccc(O)cc1	none (no result: Shiga toxin inh)
O=C(c1cc(-c2ccccc2)nc2ccccc12)N1CCCC1	none
O=C(Nc1sc2c(c1C(=O)N1CCOCC1)CCCCC2)c1cccnc1	none (no result: NS1 function inh)
Cn1cc(Br)c(-c2cccc(NC(=O)CCCC(=O)O)c2)n1	Pf growth 48h inconclusive
Cc1ccnc(NCc2ccc(Cl)cc2)c1	Shiga toxin inh 49, Cycloheximide cs 25
COc1ccc(CNC(=O)C(=O)NCC2OCCN2S(=O)(=O)c2ccc(C)cc2)cc1 (centres undefined)	Pf growth 96h inconclusive
O=C(CCCCCNC(=O)c1ccccc1)N=Nc1c(O)[nH]c2c(Br)cc(Br)cc12	Pf growth 48h 12µM
Cc1cccc(N2CN=C3SCC(=O)N3C2)c1	Sm TGR inh inconclusive
COc1cc(OC)c(-c2nc(-c3ccncc3)no2)cc1OC	none
O=C(NCc1ccccn1)c1ccccc1Cl	Sm TGR inh inconclusive (no result: Pf growth 96h)
CN1CCN(C(c2cccc(Br)c2)c2sc3nc(-c4ccco4)nn3c2O)CC1 (centres undefined)	none (no result: Pf growth 48h, Shiga toxin inh, NS1 function inh, Cycloheximide cs, Pf growth 96h)
CS(=O)(=O)NCc1ccc(C(=O)O)cc1	Pf growth 96h inconclusive (no result: NS1 function inh)
CCC(=O)N(Cc1ccc(S(N)(=O)=O)cc1)C1CC(=O)N(c2ccc(OC)cc2)C1=O (centres undefined)	Sm TGR inh 28.2µM, Pf growth 96h inconclusive
CS(=O)(=O)c1ccc(-c2csc(N3CCC(C(N)=O)CC3)n2)cc1	none (no result: Sm TGR inh, Shiga toxin inh, NS1 function inh, Cycloheximide cs)
O=C(COC(=O)C1CC(=O)N(Cc2ccco2)C1)c1ccc(OC(=O)c2ccco2)cc1 (centres undefined)	Sm TGR inh 11µM, Cycloheximide cs 10 (no result: Pf growth 96h)
O=C(Cc1ccccc1)N1CCN(CCCc2ccccc2)CC1	Pf growth 96h inconclusive
CC(/C=N/NC(=O)c1nnn(-c2nonc2N)c1CN(C)C)=C\c1ccco1	Sm TGR inh 45µM, Pf growth 48h inconclusive
Cc1cc(Oc2ccc(=O)[nH]n2)nc(Cl)n1	Shiga toxin inh 47.3, Cycloheximide cs 34.8
